Data taken from PubChem BioAssay.
A number with no mark means an inactive call. For some of these results: Results with a measured potency or affinity are listed apart. Calls of active or inactive are those of the source. Unless noted, the rule behind the calls is not given here.

Experiments:
[1] = antimalarial activity against Dd2 strain (AID 2302;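 active = growth inhibition above 50% at the single 2 µM test dose, taken to imply half-maximal potency below 2 µM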;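 note: 0% = DMSO untreated growth and 100% = chloroquine plus artemisinin killed control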); settings: P. falciparum Dd2 in RBCs, LDH growth readout, 72 h; at 2 µM; active compounds read high
[2] = HepG2 cytotoxicity, primary screen, cytotoxicity control for P. falciparum antimalarial project, cell-based, ATP luminescence (AID 2303;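 active = inhibition above 50%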;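 note: 0% = DMSO wells and 100% = digitonin-killed cells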); settings: HepG2 viability, 24-48 h, at 10 µM, active compounds read high
[3] = biological target: L-lactate dehydrogenase (Plasmodium falciparum (isolate CDC / Honduras)) (UniProt Q27743); experiment: PfLDH activity inhibition – cell lysate, 3D7 strain, counter-screen for P. falciparum growth inhibition project (AID 2304);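 note: 0% = vehicle and 100% = reference inhibitor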; settings: P. falciparum 3D7 crude extract, LDH APAD/NBT absorbance; at 2 µM; active compounds read high
L-lactate dehydrogenase (Plasmodium falciparum (isolate CDC / Honduras)), sequence (Q27743 whole entry, looked up): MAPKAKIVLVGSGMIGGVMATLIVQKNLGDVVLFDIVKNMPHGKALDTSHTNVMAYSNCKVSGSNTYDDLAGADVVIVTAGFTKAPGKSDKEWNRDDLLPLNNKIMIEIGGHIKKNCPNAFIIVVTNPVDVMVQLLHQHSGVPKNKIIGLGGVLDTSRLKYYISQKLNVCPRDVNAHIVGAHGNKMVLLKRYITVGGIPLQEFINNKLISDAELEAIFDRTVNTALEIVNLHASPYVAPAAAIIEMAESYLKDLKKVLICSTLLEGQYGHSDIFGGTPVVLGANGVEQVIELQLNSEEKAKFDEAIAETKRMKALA

[4] = inhibition of 3D7 malaria parasite growth – strain 3D7 (AID 2306);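 note: 0% = DMSO wells and 100% = chloroquine plus artemisinin control wells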; settings: P. falciparum 3D7 erythrocytic growth, LDH absorbance, 72 h; at 2 µM; active compounds read high
[5] = biological target: Calcium-dependent protein kinase 1 (Plasmodium falciparum (isolate 3D7)) (UniProt P62344); experiment: PfCDPK1 kinase inhibitors, biochemical, TCAMS library (AID 1159585; cut-off not given, nearly all actives have IC50 up to about 0.98 µM;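 note: inhibitors leave more ATP so luminescence rises with inhibition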); settings: recombinant PfCDPK1, Kinase-Glo ATP depletion luminescence
Calcium-dependent protein kinase 1 (Plasmodium falciparum (isolate 3D7)), sequence (P62344 whole entry, looked up): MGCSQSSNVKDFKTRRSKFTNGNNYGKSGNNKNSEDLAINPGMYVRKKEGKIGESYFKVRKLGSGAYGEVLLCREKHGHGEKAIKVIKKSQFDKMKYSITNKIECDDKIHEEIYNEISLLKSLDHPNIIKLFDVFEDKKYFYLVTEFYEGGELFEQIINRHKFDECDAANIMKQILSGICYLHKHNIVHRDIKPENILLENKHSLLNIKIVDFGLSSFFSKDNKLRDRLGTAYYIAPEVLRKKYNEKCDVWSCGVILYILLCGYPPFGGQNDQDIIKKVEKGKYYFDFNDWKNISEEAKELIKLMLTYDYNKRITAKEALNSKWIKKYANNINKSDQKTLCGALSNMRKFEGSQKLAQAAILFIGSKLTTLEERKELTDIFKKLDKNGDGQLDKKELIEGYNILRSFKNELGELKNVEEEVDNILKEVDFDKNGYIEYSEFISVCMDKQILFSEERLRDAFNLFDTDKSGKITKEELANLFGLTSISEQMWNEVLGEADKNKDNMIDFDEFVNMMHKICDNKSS

[6] = biological target: Plasmodium falciparum protein kinase 6 (PK6, PF3D7_1337100) (UniProt Q8IDW1); experiment: PfPK6 kinase inhibitors, biochemical, TCAMS library (AID 1159586); settings: recombinant PfPK6, Kinase-Glo ATP depletion luminescence
Plasmodium falciparum protein kinase 6 (PK6, PF3D7_1337100), sequence (Q8IDW1 1-305): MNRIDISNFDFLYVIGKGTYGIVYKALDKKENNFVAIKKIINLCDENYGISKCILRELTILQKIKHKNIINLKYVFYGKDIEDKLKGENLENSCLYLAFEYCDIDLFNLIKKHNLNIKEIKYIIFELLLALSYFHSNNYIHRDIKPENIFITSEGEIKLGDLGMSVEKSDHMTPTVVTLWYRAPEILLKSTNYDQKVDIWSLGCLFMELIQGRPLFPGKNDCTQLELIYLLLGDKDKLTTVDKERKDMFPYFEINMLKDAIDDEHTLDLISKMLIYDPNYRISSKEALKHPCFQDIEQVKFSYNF

[7] = biological target: Protein kinase 7 (PK7), Plasmodium falciparum 3D7 (PF3D7_0213400) (UniProt Q7YTF7); experiment: inhibition of Plasmodium PK7 catalytic activity – biochemical, TCAMS antimalarial set, Kinase-Glo luminescence (AID 1159587); settings: recombinant PfPK7, Kinase-Glo ATP depletion luminescence
Protein kinase 7 (PK7), Plasmodium falciparum 3D7 (PF3D7_0213400), sequence (Q7YTF7 1-343): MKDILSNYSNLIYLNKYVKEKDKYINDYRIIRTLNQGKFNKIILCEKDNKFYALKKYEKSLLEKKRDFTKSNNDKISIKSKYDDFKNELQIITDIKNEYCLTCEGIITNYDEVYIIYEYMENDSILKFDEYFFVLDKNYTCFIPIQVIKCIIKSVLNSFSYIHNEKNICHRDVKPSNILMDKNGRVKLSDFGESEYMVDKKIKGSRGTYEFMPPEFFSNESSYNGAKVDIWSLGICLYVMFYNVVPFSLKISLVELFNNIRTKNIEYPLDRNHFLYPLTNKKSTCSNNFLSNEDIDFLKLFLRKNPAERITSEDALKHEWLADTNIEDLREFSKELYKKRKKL

[8] = biological target: Calcium-dependent protein kinase 4 (Plasmodium falciparum (isolate 3D7)) (UniProt Q8IBS5); experiment: PfCDPK4 kinase inhibitors, biochemical, TCAMS library (AID 1159588; cut-off not given, nearly all actives have IC50 up to about 0.91 µM); settings: recombinant PfCDPK4, Kinase-Glo ATP depletion luminescence
Calcium-dependent protein kinase 4 (Plasmodium falciparum (isolate 3D7)), sequence (Q8IBS5 whole entry, looked up): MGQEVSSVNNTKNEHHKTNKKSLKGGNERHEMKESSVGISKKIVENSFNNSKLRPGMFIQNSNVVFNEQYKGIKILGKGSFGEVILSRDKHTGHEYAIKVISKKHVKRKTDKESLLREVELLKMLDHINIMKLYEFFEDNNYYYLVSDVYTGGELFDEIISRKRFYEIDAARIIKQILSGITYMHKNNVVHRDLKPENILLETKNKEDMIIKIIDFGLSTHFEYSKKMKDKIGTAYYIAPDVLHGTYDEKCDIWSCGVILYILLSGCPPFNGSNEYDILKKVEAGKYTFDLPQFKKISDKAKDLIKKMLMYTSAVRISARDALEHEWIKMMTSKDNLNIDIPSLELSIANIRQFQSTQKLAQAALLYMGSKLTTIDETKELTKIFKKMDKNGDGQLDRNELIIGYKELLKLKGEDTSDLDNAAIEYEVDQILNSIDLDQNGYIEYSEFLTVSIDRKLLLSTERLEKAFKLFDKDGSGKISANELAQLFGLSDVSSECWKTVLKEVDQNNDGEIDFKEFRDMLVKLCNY

| Structure (SMILES) | growth inhibition [1] | inhibition [2] | inhibition [3] [%] | growth inhibition [4] | outcome [5] | outcome [6] | outcome [7] | outcome [8] |
| --- | --- | --- | --- | --- | --- | --- | --- | --- |
| COc1ccc2nccc([C@@H](O)CN3CCC(NC(=O)C(=O)c4c[nH]c5c(C)cccc45)CC3)c2c1 | 94% (active) | 17% | -3 | 102% (active) | inactive | inactive | inactive | inactive |
| COc1ccc2nccc([C@@H](O)CN3CCC(NCCOc4cc(F)cc(F)c4)CC3)c2c1 | 86% (active) | 10% | -3 | 101% (active) | inactive | inactive | inactive | inactive |
| CN1CCC(N2CCN(Cc3ccc(-c4cccc(-c5nc6ccc(F)cc6[nH]5)c4)cc3)CC2)CC1 | 99% (active) | 67% (active) | -1 | 101% (active) | inactive | inactive | inactive | inactive |
| CC(C)(CNC(=O)[C@@H]1CCCN(CCOc2ccc(F)c(F)c2)C1)c1nc(-c2ccc(Cl)c(O)c2)c(-c2ccncc2)[nH]1 | 77% (active) | 72% (active) | -1 | 101% (active) | inactive | inactive | inactive | inactive |
| CC1CCN(Cc2cccc(C(=O)NCc3ccc(F)c(-c4cccc(CN5CCN[C@@H](C)C5)c4)c3)c2)CC1 | 64% (active) | 26% | 2 | 91% (active) | inactive | inactive | inactive | inactive |
| Nc1cc(C=Cc2ccc([N+](=O)[O-])s2)nc2ccccc12 | 48% | 89% (active) | -7 | 98% (active) | inactive | inactive | inactive | inactive |
| CCCCn1c(=N)c(C(=O)NCc2cccnc2)cc2c(=O)n3cccc(C)c3nc21 | 47% | 7% | -2 | 101% (active) | inactive | inactive | inactive | inactive |
| CC(=O)N(C)c1cccc(C(=O)Nc2cccc(-c3ccc(-c4nc5ccc(C(F)(F)F)cc5[nH]4)cc3)c2)c1 | 31% | 63% (active) | -2 | 90% (active) | inactive | inactive | inactive | inactive |
| Oc1ccc(CCNc2nc(NCc3cccc(-c4cc(C(F)(F)F)ccc4Cl)c3)nc(N3CCNCC3)n2)cc1 | 8% | 33% | 0 | 90% (active) | inactive | inactive | inactive | inactive |
| Oc1ccc(-c2cncc(NCc3ccc(F)c(F)c3)c2)cc1 | 80% (active) | -14% | -3 | 95% (active) | inactive | inactive | inactive | inactive |
| Fc1ccc2nc(-c3cccc(-c4ccc(CNCc5cnn(-c6ccccc6)n5)cc4)c3)[nH]c2c1 | 22% | 18% | -3 | 98% (active) | inactive | inactive | inactive | inactive |
| Cc1ccccc1N1CCN(c2ccc(C(=O)NC(C)C)cn2)CC1 | 91% (active) | 13% | -2 | 89% (active) | inactive | inactive | inactive | inactive |
| Cc1nc(-c2cccc(Nc3nccc(NCC(O)c4ccccc4C)n3)c2)cs1 (stereo not drawn) | 14% | 38% | -2 | 92% (active) | inactive | inactive | inactive | inactive |
| CSc1ccc(NC(=O)Nc2cc(C)nc3ccccc23)cc1Br | 66% (active) | 7% | -6 | 101% (active) | inactive | inactive | inactive | inactive |
| CN(CCN1CCC(c2c[nH]c3ccccc23)CC1)c1ccc(-c2nc3cc(Cl)c(Cl)cc3[nH]2)cc1 | 101% (active) | 22% | -1 | 101% (active) | inactive | inactive | inactive | inactive |
| COc1cccc(C(=O)NCCOc2ccccc2)c1Oc1ccccc1 | 98% (active) | 14% | -4 | 98% (active) | inactive | inactive | inactive | inactive |
| O=C(/C=C/c1ccc(Cl)c(Cl)c1)NCCCCCCN1CCCN(C(=O)Nc2ccc(F)c(Cl)c2)CC1 | 1% | 30% | 0 | 98% (active) | inactive | inactive | inactive | inactive |
| Cc1cc(C(=O)OCC(=O)Nc2c(C)n(C)n(-c3ccccc3)c2=O)c(C)n1-c1ccc(F)cc1 | 99% (active) | -4% | -1 | 100% (active) | inactive | inactive | inactive | inactive |
| CCCN(CCC)S(=O)(=O)c1ccc(C(=O)Nc2nc3ccc(-c4cc(=O)[nH]c(Nc5ccccc5Cl)n4)cc3[nH]2)cc1 | 98% (active) | 1% | -4 | 100% (active) | inactive | inactive | inactive | inactive |
| O=C1[C@H]2C(c3ccc(Cl)c(Cl)c3)N3CC(OCc4ccccc4)CC3(C(=O)O)[C@H]2C(=O)N1c1ccc(Br)cc1 (stereo partly drawn) | 86% (active) | 14% | 2 | 104% (active) | inactive | inactive | inactive | inactive |
| CCCC(C)NC[C@@H](O)[C@H](Cc1ccccc1)NC(=O)c1cc(NCC)cc(N2CCCCS2(=O)=O)c1 (stereo partly drawn) | 98% (active) | -4% | -2 | 101% (active) | inactive | inactive | inactive | inactive |

| Structure (SMILES) | growth inhibition [1] | inhibition [2] | inhibition [3] [%] | growth inhibition [4] | outcome [5] | outcome [6] | outcome [7] | outcome [8] |
| --- | --- | --- | --- | --- | --- | --- | --- | --- |
| Cc1cccc2[nH]c(-c3ccc(-c4cccc(CN5CCC(C(N)=O)CC5)c4)cc3)nc12 | 16% | 9% | 6 | 87% (active) | inactive | inactive | inactive | inactive |
| CC(C)CCN1CCCN(Cc2ccc(C(=O)Nc3ccc(C(C)(C)C)cc3)cc2)CC1 | 12% | 49% | -1 | 92% (active) | inactive | inactive | inactive | inactive |
| CCOP(=O)(OCC)c1ccc(OC)c(-c2ccc[nH]2)c1 | 10% | -13% | -2 | 95% (active) | inactive | inactive | inactive | inactive |
| O=C(/C=C/c1ccc(Cl)c(Cl)c1)NCCCCCN1CCC(C(=O)Nc2ccc(Cl)cc2)CC1 | -1% | 42% | 8 | 100% (active) | inactive | inactive | inactive | inactive |
| CN(C)CCCn1cncc1-c1ccc2ncnc(Nc3ccc4c(cnn4Cc4ccccc4)c3)c2c1 | 77% (active) | 17% | -2 | 101% (active) | inactive | inactive | inactive | inactive |
| CCOc1ccc(-c2n[nH]c(C(F)(F)F)c2-c2ccccc2OC)c(O)c1 | 12% | 22% | -5 | 86% (active) | inactive | inactive | inactive | inactive |
| Cc1ccnc(NC(c2ccc(Cl)c([N+](=O)[O-])c2)c2ccc3cccnc3c2O)c1 (stereo not drawn) | 57% (active) | 47% | 6 | 89% (active) | inactive | inactive | inactive | inactive |
| CN(C)c1ccc(CN2CCCC(CNC(=O)c3ccc(-c4cccc(C(F)(F)F)c4)s3)C2)cc1 (stereo not drawn) | 37% | 32% | 0 | 89% (active) | inactive | inactive | inactive | inactive |
| COc1ccc(C2N=C(N)N=C(N)N2OCc2ccccc2)cc1OC (stereo not drawn) | 2% | 1% | 0 | 95% (active) | inactive | inactive | inactive | inactive |
| Cc1cc(=O)[nH]c(-n2nc(C)cc2NC(=O)C2(c3ccc(Cl)cc3)CCCC2)n1 | 97% (active) | 30% | 5 | 96% (active) | inactive | inactive | inactive | inactive |
| CC(C)c1ccc(C(NC(=O)C2CCCCC2)c2ccc3cccnc3c2O)cc1 (stereo not drawn) | 70% (active) | 46% | -8 | 89% (active) | inactive | inactive | inactive | inactive |
| O=C(NCCCCN1CCC(c2ccc(Br)cc2)CC1)c1ccc(NC(=O)c2ccc(Cl)cc2)cc1 | 86% (active) | 17% | 0 | 100% (active) | inactive | inactive | inactive | inactive |
| CCOc1cc(C)ccc1C1CCN(CCCCNC(=O)c2cccc(-c3ccc(C(F)(F)F)cc3)c2)CC1 | 55% (active) | 39% | 2 | 99% (active) | inactive | inactive | inactive | inactive |
| CCN(CC)c1nc(N)c2c(N)nc3c(c2c1C#N)C(=O)CN3Cc1ccccc1 | 96% (active) | 26% | -3 | 96% (active) | inactive | inactive | inactive | inactive |
| COc1ccc2c(c1)CCN(CCN1CCC(CNC(=O)c3ccc(-c4ccc(C#N)cc4)cc3)CC1)C2 | 51% (active) | 40% | 2 | 100% (active) | inactive | inactive | inactive | inactive |
| COc1cccc(C(=O)Nc2ccc(Nc3nc(C)cc(N(C)C)n3)cc2)c1OC | 9% | -10% | -3 | 90% (active) | inactive | inactive | inactive | inactive |
| CN(C)Cc1c(O)ccc2oc(Cc3ccccc3)cc12 | 94% (active) | 0% | 0 | 99% (active) | inactive | inactive | inactive | inactive |
| CCCc1cc(Cc2cnc(N)nc2N)cc(CCC)c1OCCCCC(=O)OC | -5% | -7% | -5 | 94% (active) | inactive | inactive | inactive | inactive |
| COc1ccc2nccc([C@@H](O)CN3CCC(NCc4cnc5snnc5c4)C(F)C3)c2c1 (stereo partly drawn) | 88% (active) | 13% | 2 | 83% (active) | inactive | inactive | inactive | inactive |
| O=C(C=Cc1ccc(Cl)c(Cl)c1)NCCCCCN1CCC(CCCNS(=O)(=O)c2ccc(F)cc2)CC1 | 20% | 52% (active) | 4 | 93% (active) | inactive | inactive | inactive | inactive |
